Results from PubChem BioAssay (NCATS).
Active and inactive are the calls of the source. The call rests on the fitted dose curve; in most records, active means well fitted inhibition curve with a large enough effect; inconclusive means small, poorly fitted or top-dose-only effect; inactive means no such curve, though single readings can be large or run the other way.

Assay: qHTS assay for measurement of the activity of small molecule inhibitors on Zika virus induced Caspase-3 activity in human astrocytoma cells (AID 1224859)
Conditions: SNB-19 ZIKV-induced caspase-3/7, luminescence, 6 h; series mostly up to 45.7 µM; activity change, negative = inhibition: at the top concentration
Description: National Center for Advancing Translational Sciences [NCATS]
Johns Hopkins University School of Medicine
Increase in the Caspase-3 activity indicates an activation of apoptosis cell death pathway caused by Zika virus infection in certain types of neuronal cells including human neural progenitor cells (hNPCs), astrocytes, and astrocytoma cell line (SNB-19). This cell-based caspase-3 activity assay measures the increased caspase-3 activity in the astrocytoma cell line (SNB-19) after a 6-hour Zika virus infection with a luminescence readout. A decrease in the luminescence signal in this assay by small molecule treatment indicates an inhibitory effect of that small molecule on the Zika virus induced caspase-3 activity that may correlate with its effect on reduction of Zika virus caused cell death.
The medium for SNB-19 cells is composed of RPMI 1640 (ATCC, Cat.# 30-2001), 10% fetal bovine serum (FBS) (GE healthcare Life Sciences, Cat.# SH30071.03), and 1% Pen/Strep (Gibco, Cat.# 15140-122). A Caspase-Glo 3/7 assay kit (catalog number G8092; Promega, Madison, WI) was used to detect caspase-3 activity induced by Zika virus infection in human cells. The reagent mixture was reconstituted as described in the protocol from the manufacturer. Polystyrene tissue culture treated and PDL coated white plates were obtained from Greiner Bio-One (Monroe, NC). Cells were seeded in 384- or 1536-well assay plates and cultured at 37 C with 5% CO2 for 16 to 20 hours. The typical cell seeding density in the 1536-well plate assay is 250 cells/well in 3ul medium for SNB-19 cells in tissue culture treated plates. Compounds were added to cells and incubated for one hour before addition of ZIKV solution to cells (2 FFU/cell). After incubation at 37 C with 5% CO2 for 6 hours, the reagent mixture of Caspase-Glo 3/7 assay kit was added to each well, followed by incubation at room temperature for 30 minutes. The luminescence intensity of the assay plates was measured using a ViewLux plate reader (PerkinElmer). Data were normalized by using the cell-containing wells without ZIKV as a negative control (0% induction of caspase 3/7 activity) and wells containing ZIKV infected cells (Caspase-3 activity induced) as a positive control (100% induction of caspase 3 activity). The percentage inhibitions of the increased Caspase-3 activity by small molecule inhibitors were then calculated.

SMILES | activity change, negative = inhibition
NS(=O)(=O)c1cc2c(cc1C(F)(F)F)NCNS2(=O)=O | -4.45% (inactive)
Nc1ncnc(Nc2ccccc2)n1 | 7.04% (inactive)
CC(O)CCCCn1c(=O)c2c(ncn2C)n(C)c1=O (stereo not given) | 10.2% (inactive)
CC(=O)OCC(COC(C)=O)OC(C)=O | 3.87% (inactive)
COC(=O)N/N=C/c1c[n+]([O-])c2ccccc2[n+]1[O-] | -17.8% (inactive)
CC(=O)OCC(=O)[C@@]1(O)CC[C@H]2[C@@H]3CCC4=CC(=O)C=C[C@]4(C)[C@@]3(F)[C@@H](O)C[C@@]21C | -2.97% (inactive)
COc1cc(O)cc(O)c1 | 7.64% (inactive)
Cc1c(Cn2ccnc2)c2ccccc2n1CCC(=O)O | 0.412% (inactive)
OCCN1C[C@H](O)[C@@H](O)[C@H](O)[C@H]1CO | 2.18% (inactive)
COC(=O)c1cccnc1 | -9.88% (inactive)
COc1ccccc1OC(=O)Oc1ccccc1OC | -1.29% (inactive)
CC1CCc2cc(F)cc3c(=O)c(C(=O)O)cn1c23 (stereo not given) | -5.59% (inactive)
CCOC(=O)OC(C)OC(=O)[C@@H]1N2C(=O)[C@@H](NC(=O)[C@H](N)c3ccccc3)[C@H]2SC1(C)C (stereo not given in full) | -4.66% (inactive)
CC(=O)OC[C@H]1O[C@@](COC(C)=O)(O[C@H]2O[C@H](COC(C)=O)[C@@H](OC(C)=O)[C@H](OC(C)=O)[C@H]2OC(C)=O)[C@@H](OC(C)=O)[C@@H]1OC(C)=O | 0.567% (inactive)
O=C(O)COC(=O)Cc1ccccc1Nc1c(Cl)cccc1Cl | 4.72% (inactive)
CCCOC(=O)c1ccc(N)cc1 | -14.3% (inactive)
C[C@@H]1CCC[C@H](C)N1 | 6.27% (inactive)
CCCCCCCC(=O)OCC(COC(=O)CCCCCCC)OC(=O)CCCCCCC | -13.2% (inactive)
C/C=C/C(=O)N(CC)c1ccccc1C | 1.3% (inactive)
CC1(C)[C@@H](OC(=O)CCC(=O)O)CC[C@]2(C)[C@H]3C(=O)C=C4[C@@H]5C[C@@](C)(C(=O)O)CC[C@]5(C)CC[C@@]4(C)[C@]3(C)CC[C@@H]12 | -0.247% (inactive)

SMILES | activity change, negative = inhibition
O=C(OOC(=O)c1ccccc1)c1ccccc1 | -5.72% (inactive)
CCCNC(C)C(=O)Nc1c(C)csc1C(=O)OC (stereo not given) | -6.23% (inactive)
OC(CCN1CCCC1)(c1ccccc1)C1CCCCC1 (stereo not given) | 11.1% (inactive)
CC(=O)NS(=O)(=O)c1ccc(N)cc1 | 18.1% (inactive)
CC(=O)SC[C@@H](Cc1ccccc1)C(=O)NCC(=O)OCc1ccccc1 | 12.8% (inactive)
CC(C)CCOC(=O)c1ccc(N(C)C)cc1 | -1.28% (inactive)
O=C1C(c2[nH]c3ccccc3c2O)=Nc2ccccc21 | 0.954% (inactive)
CC(=O)N(CC(O)CN(C(C)=O)c1c(I)c(C(=O)NCC(O)CO)c(I)c(C(=O)NCC(O)CO)c1I)c1c(I)c(C(=O)NCC(O)CO)c(I)c(C(=O)NCC(O)CO)c1I (stereo not given) | -0.124% (inactive)
Cc1c(NC(C)C)c(=O)n(-c2ccccc2)n1C | -0.585% (inactive)
CC(=O)Nc1ccc(OCCOCCOc2ccc(NC(C)=O)cc2)cc1 | -8.23% (inactive)
O=C(/C=C/c1ccc(O)c(O)c1)O[C@@H]1C[C@@](OC(=O)/C=C/c2ccc(O)c(O)c2)(C(=O)O)C[C@@H](O)[C@@H]1O | -0.817% (inactive)
NC(=O)CCCCC1CCSS1 (stereo not given) | -3.14% (inactive)
CCCCCC(N)=O | 9.97% (inactive)
O=C(O)[C@@H]1[C@H]2C[C@H]3c4[nH]c5ccccc5c4CCN3C[C@@H]2CC[C@@H]1O | 3.9% (inactive)
CC(=O)NCc1c(I)c(NC(C)=O)c(I)c(C(=O)O)c1I | 0.119% (inactive)
CCOC(N)=O | 25.9% (inactive)
CCN(CC)C(=O)c1cccc(C)c1 | -4.55% (inactive)
O=C(CCBr)N1CCN(C(=O)CCBr)CC1 | 2.36% (inactive)
O=C1c2ccccc2C(=O)C1c1ccc(Br)cc1 | 0.873% (inactive)
Cc1cccc(Nc2ccccc2C(=O)O)c1C | -2.78% (inactive)
